# Reference: PubChem BioAssay AID1347383 (Zoeller Lab, School of Medicine, Boston University, 2020)
# Calls of active or inactive are those of the source.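 Rule for the calls: active = cell survival after UV exposure 2 SD above solvent-only control wells at 10 µM, confirmed on one or two repeats; inactive = the rest.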
# Assay: cell survival after pyrene fatty acid photosensitization – ZR-82 cells, Analyticon library, screen 2, phospholipid biosynthesis inhibitor project, primary screen (AID 1347383);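 note: survival reflects blocked phospholipid synthesis cutting uptake of the phototoxic fatty acid; compound and fatty acid exposure 3 h then viability read next day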
# Conditions: ZR-82 CHO cells, pyrene-fatty acid UV killing, CellTiter Blue; at 10 µM; peroxisome-deficient CHO-K1 variant; with DGAT-1, DGAT-2 and ACAT inhibitors
row,SMILES,outcome
1,C=C1C(=O)OC2/C=C(\C)C3=CC(=O)C(C)(CC(OC(=O)/C(C)=C/COC(C)=O)C12)O3 (stereo not given),inactive
2,C/C=C/C=C/C(CC(=O)O)Nc1ccc(C=O)cc1 (stereo not given),inactive
3,C/C1=C\CCC2=CC(OC2=O)C(C)(C)/C=C\C1=O (stereo not given),inactive
4,C=C(Oc1cccc(C(=O)O)c1)C(=O)O,inactive
5,C=C(C(=O)OC)[C@@H]1CC=C2C=CC(=O)[C@H](C)[C@@]2(C)C1,inactive
6,CC(O)C(O)c1ccc(OC(C)C(O)c2ccc(O)cc2)cc1 (stereo not given),inactive
7,Oc1cc(O)c2c(c1)O[C@H](c1ccc(O)c(O)c1)[C@H](O)C2,inactive
8,COc1cc(OC)c2c(c1Cl)OC1(C(=O)C=C(O)C=C1C)C2=O (stereo not given),inactive
9,O=C(O)C1(O)C[C@@H](O)C(O)[C@H](O)C1 (stereo not given in full),inactive
10,C/C(=C\C(=O)C(C)C1CCC2C3=C(CCC21C)C1(C)CCC(O)C(C)(C)C1(O)CC3)C(C)(C)O (stereo not given),inactive
11,C/C=C/C(O)CC(=O)O (stereo not given),inactive
12,CC(=O)O[C@H]1CC[C@H](C)[C@@]2(C)[C@H](OC(C)=O)c3c(C)coc3C(=O)[C@H]12,inactive
13,CC(C)=CCCC1(C)C(CC=C(C)C)CC2(CC=C(C)C)C(=O)C(=C(O)c3ccccc3)C(=O)C1(C)C2=O (stereo not given),inactive
14,CCC1C(=O)O[C@]23C=C[C@@H]4C(C(=O)O)=CO[C@H](OC12)[C@@H]43 (stereo not given in full),inactive
15,CC1(C)CC2C(O)c3cocc3CC(C)(O)C2C1 (stereo not given),inactive
16,COC1C(OC(=O)/C=C/C=C/C=C/C=C/C(=O)O)CCC2(CO2)C1C1(C)OC1CC=C(C)C (stereo not given),inactive
17,O=c1ccc2nccc3c4ccccc4n1c23,inactive
18,Cn1c2c(c(=O)c3cc(O)ccc31)CC(C(C)(C)O)O2 (stereo not given),inactive
19,O=c1c(O)c(-c2ccc(O)cc2)oc2cc(O)cc(O)c12,inactive
20,COC1C(=O)CCC2(CO2)C1(O)C1(C)OC1CC=C(C)C (stereo not given),inactive

row,SMILES,outcome
1,COC(=O)/C=C/c1ncn(C)c1CC=C(C)C,inactive
2,CC1CC(=O)C2CC12C(C)(O)CO (stereo not given),inactive
3,CC(C)(O)[C@@H]1Cc2cc3ccc(=O)oc3cc2O1,inactive
4,COc1cc2ccc3c(c2cc1OC)N(C)Cc1c(OC)c(OC)cc(OC)c1-3,inactive
5,CC1=CC(=O)C2C(C)(C)CC(O)CC2(C)C1CO (stereo not given),inactive
6,CC(=O)c1ccc(O[C@@H]2O[C@H](CO)[C@@H](O)[C@H](O)[C@H]2O)cc1,inactive
7,COc1cc(O)cc2c1C(=O)CC(c1ccccc1)O2 (stereo not given),inactive
8,O=c1c(O)c(-c2ccc(O)c(O)c2)oc2cc(O)cc(O)c12,inactive
9,COc1cc2c(cc1O)C(=O)CC1C(C)(C)C(=O)CCC21C (stereo not given),inactive
10,C=C(C(=O)O)C(CCCCCC)C(=O)O (stereo not given),inactive
11,COc1cc(/C=C/CO)ccc1OC/C=C(\C)CCC=C(C)C,inactive
12,OC1C(O)C(O)C(O)C(O)C1O (stereo not given),inactive
13,C/C=C(/COC(=O)/C(C)=C/C)C(=O)OC/C=C/c1ccc(OC)cc1,inactive
14,C=C[C@H](/C=C\c1ccc(O)cc1)c1ccc(O)cc1,inactive
15,C=C(C)[C@@H]1CC[C@]2(C(=O)O)CC[C@]3(C(=O)O)[C@H](CCC4[C@@]5(C)CCC(=O)C(C)(C)C5CC[C@]43C)C12 (stereo not given in full),inactive
16,CC(C)CC(O)C(=O)NC(C)C(=O)NC(CC(C)C)C(=O)NCCCC(=O)O (stereo not given),inactive
17,C=C(C)[C@@H]1CC[C@]2(COC(C)=O)CC[C@]3(C)[C@H](CC[C@@H]4[C@@]5(C)CC[C@H](OC(C)=O)C(C)(C)[C@@H]5CC[C@]43C)[C@@H]12,inactive
18,CC/C=C/CC1=C(CCCCCCCC(=O)O)CCC1=O,inactive
19,O=C(Cc1ccccc1)O[C@@H]1[C@@H](O)[C@H](O)[C@@H](CO)O[C@H]1O,inactive
20,C=C1C(=O)O[C@@H]2C=C(C)[C@@H]3CC[C@@](C)(O)[C@@H]3C[C@H]12,inactive
